High-throughput results: PubChem BioAssay, several laboratories
Rows were chosen to be rich in hits. Some 2.6% of all compounds tested hit in one or more screens of this group.
Peg3 prom inh: Peg3 promoter-driven luciferase inhibitors, primary screen, cell-based, HeLa, luciferase luminescence | inhibition, % at 20 µM | HeLa PEG-Prom luciferase reporter, overnight | hit rate 1.7% among 360,000 | AID 588405, 2011;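 active = inhibition of at least 50% at 20 µM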
CF NFkB inh: inhibitors of PAF-induced NF-kB signaling, primary screen, cell-based, GFP fluorescence, uHTS | inhibition, % at 5 µM | KKLEB NF-kB-GFP reporter, GFP fluorescence overnight | hit rate 0.86% among 360,000;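 active = at least 50% inhibition at 5 µM, scaled per plate between neutral and stimulator controls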;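 also: PAF is a Pseudomonas aeruginosa culture filtrate used as stimulus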
HIF-2a block: HIF-2a reporter inhibitors, primary screen, luminescence, 786-0 RCC cells; 786-0 RCC cells HIF-2a reporter, luciferase luminescence, overnight; inhibition, % at 18.8 µM; hit rate 0.72% among 360,000;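 active = inhibition of the luminescence signal of 40% or more relative to plate controls, in a single-dose primary screen at 18.75 µM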
Shn3 inh set2: reduction of Shn3 3'UTR firefly luciferase signal, primary screen, Schnurri-3 inhibitor project, cell-based, Clone20 osteoblasts, set 2. Clone20 osteoblast Shn3 3'UTR firefly luciferase, 24 h. inhibition, % at 12.5 µM. hit rate 0.52% among 360,000. AID 588674, 2011;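 active = mean inhibition of at least 75% with every replicate also reaching 75%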
KKLEB tox: cytotoxicity in KKLEB CF airway cells, primary screen, cytotoxicity control for CF NF-kB inhibitor project, cell-based, uHTS, fluorescence assay plates. KKLEB CF airway cells viability, ATPlite luminescence, overnight; hits give low values; cells stimulated with P. aeruginosa culture filtrate. activity change (cytotoxicity), % at 5 µM. hit rate 0.36% among 360,000. AID 602141, 2011;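 active = corrected activity change at or below -50% at 5 µM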
CF NFkB inh conf: inhibitors of PAF-induced NF-kB signaling, retest, confirmation, cell-based, GFP fluorescence, single concentration | inhibition, % at 5 µM | KKLEB CF airway cells, overnight | hit rate 64% among 1,300 | AID 602472, 2012 | shares compounds with CF NFkB inh; in the data active = inhibition above about 40%;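 also: stimulus PAF is a Pseudomonas aeruginosa filtrate and not platelet activating factor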
Mdm2 MdmX conf: retested Mdm2-MdmX interaction blockers, confirmation, cell-based, luminescence, single concentration, set 2 | shares compounds with HIF-2a block | SaOS-2 split-luciferase Mdm2/MdmX complementation | inhibition, % at 8 µM | hit rate 99% among 740;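 active = mean inhibition of the luminescence signal across two replicates at or above 26 percent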
Target sequence (O15151 whole entry, looked up): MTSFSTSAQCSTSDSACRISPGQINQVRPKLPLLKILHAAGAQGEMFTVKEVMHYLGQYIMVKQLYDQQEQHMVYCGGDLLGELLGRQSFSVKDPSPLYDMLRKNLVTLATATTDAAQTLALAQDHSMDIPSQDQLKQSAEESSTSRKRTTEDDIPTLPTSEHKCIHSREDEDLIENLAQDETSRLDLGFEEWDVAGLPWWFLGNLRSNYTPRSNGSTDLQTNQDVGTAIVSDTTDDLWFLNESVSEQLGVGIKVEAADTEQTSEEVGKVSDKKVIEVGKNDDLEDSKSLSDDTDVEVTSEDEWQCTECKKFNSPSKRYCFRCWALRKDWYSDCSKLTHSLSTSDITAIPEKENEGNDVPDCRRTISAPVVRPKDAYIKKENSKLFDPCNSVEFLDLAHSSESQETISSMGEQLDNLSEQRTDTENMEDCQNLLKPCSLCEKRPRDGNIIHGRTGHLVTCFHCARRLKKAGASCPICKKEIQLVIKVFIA
Target sequence (Q00987 whole entry, looked up): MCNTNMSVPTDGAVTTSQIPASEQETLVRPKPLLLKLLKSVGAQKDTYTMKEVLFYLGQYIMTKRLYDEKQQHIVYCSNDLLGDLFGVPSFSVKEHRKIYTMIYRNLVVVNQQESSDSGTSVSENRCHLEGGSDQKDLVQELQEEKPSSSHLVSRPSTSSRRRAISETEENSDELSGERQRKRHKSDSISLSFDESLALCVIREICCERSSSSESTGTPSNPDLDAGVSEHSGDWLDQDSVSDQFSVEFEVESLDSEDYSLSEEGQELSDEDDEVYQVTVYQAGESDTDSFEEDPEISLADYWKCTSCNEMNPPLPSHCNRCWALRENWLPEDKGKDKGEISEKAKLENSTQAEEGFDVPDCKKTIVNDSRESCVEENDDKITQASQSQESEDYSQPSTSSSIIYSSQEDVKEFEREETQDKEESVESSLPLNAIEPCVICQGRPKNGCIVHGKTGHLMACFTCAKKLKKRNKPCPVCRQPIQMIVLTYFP
HIF-2a conf: HIF-2a reporter inhibitor retest, confirmation, luminescence, 786-0 RCC cells; shares compounds with HIF-2a block; HIF-2a luciferase reporter luminescence, overnight; inhibition, % at 18.8 µM; hit rate 56% among 1,800;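 active = mean inhibition across four replicates of at least 40 percent at the single tested concentration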
HIF-1a cs: HIF-1a luciferase reporter signal reduction – MiaPaCa-2 cells, single concentration, counter-screen for HIF-2a inhibitor project, confirmation | shares compounds with HIF-2a block | MiaPaCa-2 HIF-1a luciferase reporter, desferoxamine, overnight | inhibition, % at 18.8 µM | AID 651589, 2012 | hit rate 72% among 1,800;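 active = mean inhibition of the reporter signal across four replicates at the single tested dose of 50% or more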
Hits are given with their value; . = inactive; / = no result shown.

SMILES | Peg3 prom inh | CF NFkB inh | HIF-2a block | Shn3 inh set2 | KKLEB tox | CF NFkB inh conf | HIF-2a conf | HIF-1a cs | others
CC1=C(C(=O)OCc2ccc3c(c2)OCO3)C(c2ccccc2OCc2ccccc2)NC(=O)N1 (stereo unspecified) | . | . | . | . | . | / | / | /
Clc1cc2cccnc2c2ncccc12 | . | . | . | . | . | / | / | /
Cc1c(-c2ccccc2)oc2c(C(=O)N3CCN(c4ccc([N+](=O)[O-])cc4)CC3)cccc2c1=O | . | 82.2 | . | . | . | 82.4 | / | / | Mdm2 MdmX conf=87.0
COC(=O)c1cc(=O)n(Cc2cccs2)c(=Nc2ccc(F)cc2)s1 | 80.6 | 54.6 | 66.5 | . | . | . | . | 106.2
C=CCNC(=O)/C(C#N)=C/c1ccc(OS(=O)(=O)c2ccc(C)cc2)c(OC)c1 | . | 75.0 | 59.3 | . | . | . | 45.6 | 97.0
Cc1ccc(NC(=O)Cn2ncc(Cl)c(Cl)c2=O)cc1S(=O)(=O)N1CCCCC1 | 106.6 | 86.0 | 93.8 | . | . | . | 56.9 | 103.1 | Mdm2 MdmX conf=103.2
COC(=O)c1cc(S(=O)(=O)N2CCOCC2)c(Cl)cc1N1CCOCC1 | . | . | . | . | . | / | / | /
Cc1ccccc1OCC(=O)Nc1ccc(N2CCN(C)CC2)c(Cl)c1 | . | . | . | . | . | / | / | /
CC(=O)Nc1ccc(NC(=O)Cc2ccc(-c3ccccc3)cc2)cc1 | . | . | . | . | . | / | / | /
O=C(Cn1cc(/C=C\[N+](=O)[O-])c2ccccc21)Nc1ccccc1 | 91.5 | 53.5 | 95.8 | 94.5 | . | . | . | 106.3
CCOC(=O)C(=Cc1ccc(OCc2ccc([N+](=O)[O-])cc2)c(OC)c1)C(=O)OCC | 58.1 | 54.2 | 92.5 | . | . | . | 98.2 | 107.5
CCOC(=O)c1c[nH][nH]c1=O | . | . | . | . | . | / | / | /
c1nc(NCc2ccc3c(c2)OCO3)c2cc(-c3ccoc3)ccc2n1 | . | 81.7 | . | . | . | 91.9 | / | / | Mdm2 MdmX conf=88.0
CC12CCC(=O)N1C(C(=O)OCC(=O)Nc1cc(S(=O)(=O)N3CCCCC3)ccc1Cl)CS2 (stereo unspecified) | . | . | . | . | . | / | / | /
CCCCN(CCCNC(=O)c1ccc2c(c1)NC(=O)CN2C)c1ccccc1 | 66.1 | 64.6 | 44.5 | . | . | . | 49.2 | 93.5
CC(C)CN=C(NS(=O)(=O)c1ccccc1)C(Cl)(Cl)Cl | 99.5 | 87.9 | 91.7 | . | . | 92.7 | 93.0 | 104.8
CCN(CC)S(=O)(=O)c1cccc(NC(=O)Nc2cccc(C(F)(F)F)c2)c1 | . | 63.0 | 40.9 | . | . | . | . | 101.7 | Mdm2 MdmX conf=95.2
COc1ccc(-c2[nH]ncc2-c2ccc3c(c2)OCCO3)c(O)c1 | . | 89.3 | . | . | . | 101.9 | / | / | Mdm2 MdmX conf=96.0
Cc1ccc(NC(=O)/C(C#N)=C/c2cn(CC(=O)NCc3ccco3)c3ccccc23)cc1C | . | . | . | . | . | / | / | /
O=C(NCc1cccnc1)/C(=C\c1ccc(-c2cccc(Cl)c2)o1)S(=O)(=O)c1ccccc1 | 104.2 | 70.3 | 97.8 | 97.1 | . | 76.5 | 99.0 | 104.7
Cc1ccc(NC(=O)CN(C)C(=O)Cn2ncc(Cl)c(Cl)c2=O)cc1 | 102.4 | 68.3 | 96.6 | . | . | . | 100.0 | 105.8
Cc1cc(C)c2nc(C(F)(F)F)c(C#N)c(N)c2c1 | 72.6 | 70.2 | . | . | . | 92.3 | / | / | Mdm2 MdmX conf=83.2
C=C(C(=O)c1ccccc1)C(NC(C)(C)C)c1ccccc1 (stereo unspecified) | 104.4 | 50.5 | 85.4 | . | . | . | 98.3 | 105.4
COc1ccc(-c2coc3c(C(=O)NCCN(C)C)cccc23)c(C)c1 | . | . | . | . | . | / | / | /
COc1ccc(-c2cc(C(F)(F)F)nc(S(C)(=O)=O)n2)cc1 | 100.4 | 73.6 | 89.2 | 94.7 | . | 57.7 | . | 103.0 | Mdm2 MdmX conf=102.5
SMILES | Peg3 prom inh | CF NFkB inh | HIF-2a block | Shn3 inh set2 | KKLEB tox | CF NFkB inh conf | HIF-2a conf | HIF-1a cs | others
O=C1CN(C(=O)Cn2ncc(Cl)c(Cl)c2=O)c2ccccc2N1 | 102.6 | 93.5 | 96.0 | . | . | 55.5 | . | 105.5
CCOC(=O)CS(=O)(=O)c1nc(-c2ccccc2)cc(C(F)(F)F)n1 | 105.2 | 78.7 | 89.3 | 97.4 | . | 59.5 | 81.6 | 65.0
C#CCN(C[C@@H]1[C@@H](OC(=O)NC2CCCC2)[C@@H](OC(=O)NC2CCCC2)Cn2c(=O)ccc(=O)n21)S(=O)(=O)c1ccc(C)cc1 | 96.0 | 63.6 | 97.0 | 93.8 | . | . | 99.4 | 107.8
CC(C)n1c(SCc2cc(=O)[nH]c3ccccc23)nc2c1c(=O)n(C)c(=O)n2C | . | . | . | . | . | / | / | /
COc1ncnc2c1ncn2CCCNC1CCN(Cc2ccccc2)CC1 | . | . | . | . | . | / | / | /
Cc1ccc(NC(=O)CN(C)C(=O)Cc2ccc(Cl)c(Cl)c2)cc1 | . | . | . | . | . | / | / | /
Nc1ncnc(N2CCc3ccccc32)c1[N+](=O)[O-] | . | 83.4 | . | . | . | 98.3 | / | / | Mdm2 MdmX conf=92.7
CC1(C(=O)NCCC#N)CCN1C(=O)C1(c2ccccc2)CCCC1 (stereo unspecified) | . | . | . | . | . | / | / | /
CS(=O)(=O)N1CCN(c2ccc(NC(=O)c3ccc(-c4ccc(Cl)cc4)o3)cc2)CC1 | . | . | . | . | . | / | / | /
CCN(CC)CCNc1ccnc2cc(Cl)ccc12 | . | . | . | . | . | / | / | /
COC(=O)C(C(=O)OC)C(CC(=O)c1ccc(C)cc1)c1cc(OC)c(OC)c(OC)c1 (stereo unspecified) | . | . | . | . | . | / | / | /
COc1ccccc1CNCC(=O)Nc1ccc(N(C)C)cc1 | . | . | . | . | . | / | / | /
CCOC(=O)c1c(NC(=O)Cn2ccsc2=N)sc(C)c1C | . | . | . | . | . | / | / | /
Cc1noc2ncnc(Sc3ccccc3Cl)c12 | 115.1 | 53.2 | 67.3 | . | . | . | . | .
O=C(Cn1ncc(Cl)c(Cl)c1=O)NC1CCCCC1 | 100.5 | 67.7 | 86.5 | . | . | . | . | 101.6 | Mdm2 MdmX conf=103.0
